In the library only some 5.4% were active in any assay of this set; here they are far more common.
MARV entry inh: blocks Marburg virus binding to or entry into cells; Marburg virus pseudotyped entry inhibition, cell reporter; Potency, µM (top dose mostly 37.8 µM), hits mostly inhibitors; 1.8% of 300,000 active; AID 540276; calls by dose curve; tested in HEK293 cells
FMDV antiviral: foot and mouth disease virus antiviral activity. FMDV antiviral cell-based qHTS. Potency, µM (titrated, usually from 57.9 µM), hits mostly inhibitors. 1.2% of 410,000 active. AID 1159524; calls by dose curve; tested in HEK293T cells; also: read-out not given here; nearly all actives have a fitted effect of over 45% in size
Sm TGR block: inhibitors of Schistosoma mansoni thioredoxin glutathione reductase; Q962Y6; purified TGR, DTNB reduction, TNB absorbance 405 nm; Potency, µM (titrated, usually from 114 µM), hits mostly inhibitors; 3% of 360,000 active; active = well fitted inhibition curve with a large enough effect; inconclusive = small, poorly fitted or top-dose-only effect; inactive = no such curve, though single readings can be large or run the other way; also: nearly all actives have a fitted effect of over 60% in size
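Kinetic colorimetric format: TGR-catalysed, NADPH-driven DTNB reduction monitored via TNB absorbance. Enzyme dispensed at 20 nM; compound exposure 15 min at room temperature before reaction start.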
Lassa entry inh: inhibitors of Lassa virus binding or cell entry. Lassa virus pseudotype entry inhibition, cell reporter. Potency, µM (top dose mostly 37.9 µM), hits mostly inhibitors. 1.2% of 300,000 active. AID 540256; calls by dose curve; tested in HEK293 cells; also: nearly all actives have a fitted effect of over 50% in size
VACV mCherry inh: vaccinia inhibition (mCherry reporter). Vaccinia virus mCherry reporter infection, fluorescence. Potency, µM (titrated, usually from 36.5 µM), most hits filed as inhibitors. 0.63% of 310,000 active. AID 720579; calls by dose curve; tested in A549 cells; also: nearly all actives have a fitted effect of over 35% in size
VACV Venus inh: vaccinia inhibition (Venus reporter). Vaccinia virus Venus reporter expression, fluorescence. Potency, µM (doses to about 36.5 µM), most hits filed as inhibitors. 0.46% of 330,000 active. AID 720580; calls by dose curve; tested in A549 cells; also: nearly all actives have a fitted effect of over 30% in size
A number is an active result; – = inactive; ? = inconclusive; · = not tested or not shown; [ ] = dose if it differs, or a comment.

SMILES	MARV entry inh	FMDV antiviral	Sm TGR block	Lassa entry inh	VACV mCherry inh	VACV Venus inh
CC(C)(C)OC(=O)N1CCC(c2nnc(SCc3ccccc3)o2)CC1	–	–	–	?	–	–
Cc1ccc(S(=O)(=O)N2CCCCC2)cc1NC(=O)c1ccco1	·	–	·	·	–	–
Cc1ccccc1CS(=O)(=O)Cc1ccc(C(=O)NCCc2ccc(Cl)cc2)o1	·	28µM	–	?	–	–
FC(F)(F)c1cccc(NC(=S)Nc2ccc(Cl)cc2Cl)c1	–	?	22µM	?	·	?
Cc1cc(NC(=O)COC(=O)c2cc([N+](=O)[O-])ccc2N2CCOCC2)ccc1Br	?	31.6µM	–	?	?	–
CCc1cc2c(N3CCN(c4ccccc4)CC3)ncnc2s1	?	25µM	–	?	·	?
COc1ccc(C2c3c(-c4ccc(F)cc4)n[nH]c3C(=O)N2c2ccccc2)cc1OC (stereo unspecified)	–	?	–	?	–	–
CCCCOc1ccc(CNC(=O)c2cccc(NC(=O)N3CCSc4ncccc43)c2)cc1	·	22µM	–	–	–	–
CC1=C[S+](=O)([O-])CC1SC1=NC2C=CC=CC2=N1 (stereo unspecified)	–	·	·	·	·	·
COc1ccc(N2CC(NC(=O)COc3ccccc3)CC2=O)cc1OC (stereo unspecified)	·	–	–	–	–	–
O/C(=C\c1ccc2ccccc2n1)c1ccc(O)cc1O	7.1µM	–	–	?	–	–
CC(=O)NC(N(C#N)c1nc(Cl)nc(N(C)C)n1)C(Cl)(Cl)Cl (stereo unspecified)	–	–	40µM	–	–	–
CC1CCN(C(=O)CSc2ccc(-c3ccccc3)nn2)CC1	–	–	20µM	?	–	–
CCCCOc1ccc(C2=CSC3=NCCN23)cc1[N+](=O)[O-]	22µM	–	–	–	–	–
CCC1CN(C(=O)N2CCC(C(=O)NCc3ccccc3OC)CC2)c2cc(C)ccc2O1 (stereo unspecified)	·	–	–	·	·	·
CCOC(=O)N1CCN(Cc2ccc3c(c2)CN(C(=O)c2sc(C)nc2C)CCO3)CC1	·	?	·	·	–	–
Oc1ccc(/C(Cc2ccccn2)=N\Nc2ccccc2)c(O)c1	8.9µM	?	?	?	–	–
O=C(COC(=O)c1nc(Cl)c(Cl)c(Cl)c1Cl)NCc1ccccc1	·	?	3.98µM	·	·	·
C[C@@H]1CN(Cc2ccc3c(c2)CN(Cc2cccc4c2OCO4)CCO3)C[C@H](C)O1	·	–	·	·	–	–
CC(=O)Nc1ccc(NC(=O)CSc2nccn2Cc2ccc3c(c2)OCO3)cc1	·	?	–	–	–	–
Nc1cc(=O)[nH]c(SCC(=O)Nc2cc(S(=O)(=O)N3CCCCCC3)ccc2Cl)n1	–	–	·	–	–	–
COCCN(C(=O)c1ccco1)c1nc(-c2ccc(OC)cc2)cs1	·	–	·	·	–	–
Cc1c(-c2ccccc2)n(O)[n+]([O-])c1-c1ccccc1	·	–	·	·	–	–
Cn1c2ccccc2c(=O)c2cc(C#CC3(O)CCCCC3)ccc21	·	25µM	–	·	–	–
O=C1CN(c2nc3ccccc3n3cnnc23)CC(=O)N1CCc1ccccc1	?	–	32µM	–	–	–
SMILES	MARV entry inh	FMDV antiviral	Sm TGR block	Lassa entry inh	VACV mCherry inh	VACV Venus inh
COCCn1c(SCc2cccnc2)nnc1-c1ccco1	–	–	28µM	?	–	–
COc1ccc(C(=O)/C=C/C(=O)N(CC(=O)NCCC(C)C)Cc2cccs2)c(O)c1	21µM	3.5µM	2.8µM	?	·	·
CCOC(=O)c1c(C)n(-c2ccccc2)c2ccc(OC(=O)c3ccccc3)cc12	·	–	–	–	–[7.34 µM]	–[7.34 µM]
Cc1ccc2nc(NC(=O)CSc3nccn3Cc3ccccc3)sc2c1	·	–	–	–	–	–
NC(=O)c1cc(-c2ccccc2)sc1NC(=O)CN1CCCCC1	6.3µM	–	–	?	–	?
O=C(CN1CCN(c2ccccn2)CC1)Nc1cccc(Cl)c1Cl	–	–	–	7.1µM	–	–
CC(C)=CCCC1(C)C=Cc2c(O)c3c(c(CC=C(C)C)c2O1)OC12C(=CC4CC1C(C)(C)OC2(C/C=C(/C)C(=O)O)C4=O)C3=O (stereo unspecified)	·	5.6µM	·	·	?	?

Screening results (PubChem)
